Screening results deposited in PubChem BioAssay by National Center for Advancing Translational Sciences (NCATS).
Sampled rows, rich in hits. Any-hit rate of the full collection: about 7.5%.
FLuc modulator = inhibits or activates purified firefly luciferase, miR-21 counter-screen; purified FLuc, Km substrates, luminescence inhibition; P08659; Potency, µM (doses to about 57.5 µM), most hits filed as inhibitors; hit rate 6.9% among 360,000; further: nearly all actives have a fitted effect of over 55% in size
Target sequence (P08659 whole entry, looked up): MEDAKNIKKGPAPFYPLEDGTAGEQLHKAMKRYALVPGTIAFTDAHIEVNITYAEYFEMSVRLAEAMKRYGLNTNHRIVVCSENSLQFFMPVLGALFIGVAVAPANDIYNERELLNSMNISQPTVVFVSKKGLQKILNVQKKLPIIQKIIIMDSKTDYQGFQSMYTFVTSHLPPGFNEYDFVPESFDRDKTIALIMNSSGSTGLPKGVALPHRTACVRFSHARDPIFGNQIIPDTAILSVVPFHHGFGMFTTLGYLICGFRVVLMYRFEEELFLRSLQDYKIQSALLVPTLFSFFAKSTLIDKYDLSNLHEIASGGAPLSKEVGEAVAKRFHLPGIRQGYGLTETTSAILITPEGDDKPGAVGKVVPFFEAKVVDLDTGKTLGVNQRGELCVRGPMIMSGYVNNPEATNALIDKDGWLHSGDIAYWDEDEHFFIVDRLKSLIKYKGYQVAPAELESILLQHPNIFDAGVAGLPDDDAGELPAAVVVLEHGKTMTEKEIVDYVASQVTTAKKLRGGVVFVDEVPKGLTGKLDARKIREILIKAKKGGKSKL
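Biochemical qHTS of compounds, final roughly 60 µM downward over six points, against 10 nM purified firefly luciferase using Km concentrations of substrates (10 uM D-luciferin, 10 uM ATP) in Tris acetate pH 7.5 buffer; luminescence output.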
SMN2 splice enh = increases expression of the SMN2 splice variant; HEK293 SMN2-luciferase splicing reporter, luminescence, 30-36 h; hit rate 2.8% among 210,000; Potency, µM (series often up to 46.1 µM), actives largely listed as activators; AID 1458; further: nearly all actives have a fitted effect of over 55% in size
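HEK293 cells carry an SMN2 minigene-luciferase reporter in which exon 7 inclusion puts luciferase in frame. Cells were seeded at 2000 cells/well, attached for 10-12 hours, then exposed to compounds for 30-36 hours at 37C before ONE-Glo luminescence.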
ELG1 genotox = genotoxicity induction in ELG1-luciferase HEK293T cells | HEK293T ELG1-luciferase reporter, luminescence, 16 h | Potency, µM (titrated, usually from 46 µM), hits mostly activators | hit rate 1.3% among 330,000; further: nearly all actives have a fitted effect of over 60% in size
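HEK293T cells expressing luciferase-tagged ELG1 were exposed to compound or DMSO vehicle for 16 hr at 37 °C and 5% CO2. Luciferase activity was then measured with ONE-Glo after 30 min at room temperature.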
NPC1 prom act = NPC1 promoter activation. AID 485313. Huh7 NPC1 promoter luciferase reporter, 24 h. hit rate 2.4% among 320,000. Potency, µM (series often up to 9.22 µM), most hits filed as activators; further: nearly all actives have a fitted effect of over 60% in size
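NPC1 promoter–luciferase Huh7 cells; 24 h compound; luminescence.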
Luc counter = Kinase-Glo luciferase inhibition (counter-screen) | Kinase-Glo luciferase, ATP luminescence, 8 min | Potency, µM (highest dose often 38.3 µM), hits mostly inhibitors | hit rate 0.28% among 200,000; further: nearly all actives have a fitted effect of over 60% in size
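Luminescence was the read-out, taken after 8-minute incubation at ambient temperature. Luciferase turned over luciferin with 10 uM ATP in imidazole pH 7.2 buffer containing KCl, MgCl2, Tween 20 and BSA.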
Rab9 promoter act = activators of Rab9 promoter | Huh7 Rab9 promoter-luciferase reporter, luminescence, 24 h | Potency, µM (doses to about 9.22 µM), hits mostly activators | hit rate 2.8% among 320,000 | AID 485297; further: nearly all actives have a fitted effect of over 60% in size
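Luminescence read-out: Huh7 cells stably expressing Rab9-luciferase, treated 24 h with compound at 37 °C, then lysed with luciferase reagent for 10 min at ambient before reading.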
Of the large screens only hits and unclear results are named; the others gave an inactive call. The call rests on the fitted dose curve; in most records, active means well fitted curve in the direction sought with a large enough effect; inconclusive means small, poorly fitted or top-dose-only effect, or another doubt; inactive means no such curve, though single readings can be large; an effect the other way counts as inactive or inconclusive.

O=c1[nH]c(/C=C/c2ccccn2)nc2ccccc12	FLuc modulator 19µM, ELG1 genotox inconclusive, NPC1 prom act 1.6µM, Rab9 promoter act 1.6µM (no result: SMN2 splice enh, Luc counter)
Cc1ccc(-c2onc(C)c2C)cc1S(=O)(=O)NCc1cccs1	none (no result: SMN2 splice enh, ELG1 genotox, NPC1 prom act, Luc counter, Rab9 promoter act)
COc1cccc(NC(=O)c2cc3ccccc3oc2=O)c1	FLuc modulator 0.24µM, ELG1 genotox 0.92µM, NPC1 prom act 1.4µM, Rab9 promoter act 2.5µM (no result: SMN2 splice enh, Luc counter)
CN(C)c1ccc(N=Nc2ccccc2C(=O)OCC(=O)N(C)C2CCCCC2)cc1	FLuc modulator 1.1µM, SMN2 splice enh inconclusive, Rab9 promoter act inconclusive
CC(OC(=O)Cc1c(F)cccc1Cl)C(=O)NC1(C#N)CCCCC1 (stereo unspecified)	none (no result: SMN2 splice enh, Luc counter)
COc1ccccc1C(=O)Nc1nc2ccc(S(C)(=O)=O)cc2s1	FLuc modulator inconclusive, Rab9 promoter act inconclusive
CSc1ccc(Cn2nnc(C(=O)Nc3ccc(C)cc3Cl)c2N)cc1	none (no result: ELG1 genotox, NPC1 prom act, Luc counter, Rab9 promoter act)
CCN(CC)c1ccc(-c2nc3cnccn3c2NC2CCCC2)cc1	FLuc modulator 11µM
Cc1cn2c(=O)cc(COc3ccc(NC(=O)c4ccc(C(C)(C)C)cc4)cc3)nc2s1	none (no result: ELG1 genotox, NPC1 prom act, Luc counter, Rab9 promoter act)
O=C(Nc1cccc(Br)c1)Nc1nc2c(s1)CCCCCC2	FLuc modulator 11µM (no result: SMN2 splice enh, ELG1 genotox, NPC1 prom act, Luc counter, Rab9 promoter act)
O=[N+]([O-])c1ccc(C23CC4CC(CC(O)(C4)C2)C3)cc1	FLuc modulator 11µM, NPC1 prom act 2.8µM, Rab9 promoter act 1.6µM (no result: SMN2 splice enh, Luc counter)
NC(N)=NC(=O)c1nc(Cl)c(N2CCCCCC2)nc1N	FLuc modulator 4.3µM, ELG1 genotox 16µM, NPC1 prom act inconclusive, Rab9 promoter act inconclusive
COc1cc(/C=N/NC(=O)C(N)=O)ccc1OC(=O)c1cccs1	none
Cc1cccc(Nc2nc(-c3ccccn3)cs2)n1	FLuc modulator 1.7µM, SMN2 splice enh 3.2µM, ELG1 genotox 0.82µM, NPC1 prom act 1.3µM, Rab9 promoter act 0.63µM
Cc1ccc(-c2nc3cc(N)ccc3o2)cc1Br	FLuc modulator 1.9µM, ELG1 genotox 2.9µM, NPC1 prom act 1.3µM, Rab9 promoter act 1.8µM (no result: SMN2 splice enh, Luc counter)
CC(C)(C)OC(=O)N1CCC(c2c(C(=O)NCc3cccc(Cl)c3)cnn2-c2ccc(F)cc2)CC1	none (no result: SMN2 splice enh, ELG1 genotox, NPC1 prom act, Luc counter, Rab9 promoter act)
Cc1ccc(Nc2c3c(nc4nncn24)CCC3)c(C)c1	none (no result: ELG1 genotox, NPC1 prom act, Luc counter, Rab9 promoter act)
O=C(N/N=C/c1ccccc1)c1cc(-c2ccc3c(c2)OCO3)n[nH]1	none
CC(C)SCCCCOc1ccc2ccccc2c1	FLuc modulator 16.9µM, NPC1 prom act inconclusive, Rab9 promoter act inconclusive
Cn1cccc1-c1cc(C(=O)N/N=C/c2ccc(Cl)cc2)[nH]n1	FLuc modulator inconclusive (no result: SMN2 splice enh, Luc counter)
O=C(c1ccc2oc(CCc3ccccc3)nc2c1)N1CC[C@H](O)C1	FLuc modulator inconclusive, ELG1 genotox inconclusive, NPC1 prom act 3.5µM, Rab9 promoter act 1.4µM (no result: SMN2 splice enh, Luc counter)
CC(=O)Nc1ccc(OCc2ccc3c(c2)OCO3)cc1	FLuc modulator 17µM, ELG1 genotox inconclusive, NPC1 prom act 0.63µM, Rab9 promoter act 1.6µM (no result: SMN2 splice enh, Luc counter)
O=C(NC(Cc1c[nH]c2ccccc12)C(=O)N/N=C/c1cccnc1)c1cccs1 (stereo unspecified)	SMN2 splice enh 25.1µM
CN(C)c1ccc(/C=N/NC(=O)c2ccc3c(c2)OCO3)cc1	FLuc modulator 8.49µM, ELG1 genotox inconclusive, NPC1 prom act inconclusive, Rab9 promoter act inconclusive (no result: SMN2 splice enh, Luc counter)
CCOC(=O)C1CCCN(C(=O)Cn2ncc3c(C)n(Cc4ccccc4Cl)c(C)c3c2=O)C1 (stereo unspecified)	none (no result: ELG1 genotox, NPC1 prom act, Luc counter, Rab9 promoter act)
COc1cc(/C=C2\C(=O)ON=C2c2ccccc2)cc(Br)c1O	FLuc modulator inconclusive (no result: SMN2 splice enh, Luc counter)
COc1ccc(-c2noc(CSc3nnc(C)n3-c3ccc(C)cc3)n2)cc1	none (no result: ELG1 genotox, NPC1 prom act, Luc counter, Rab9 promoter act)
O=C(Nc1ccc2c(c1)OCO2)NC1CCN(Cc2ccccc2)CC1	FLuc modulator 17µM, SMN2 splice enh inconclusive, ELG1 genotox inconclusive
COc1ccc(/C=C2/SC(=S)N(CC(=O)O)C2=O)cc1OCc1ccc(Cl)cc1	FLuc modulator 19µM (no result: SMN2 splice enh, Luc counter)
Cc1nn(CC(=O)N2CCc3ccccc3C2)c(C)c1Cl	none (no result: SMN2 splice enh, Luc counter)
O=C(N/N=C/c1ccc(Cl)cc1)c1cc2c(s1)-c1ccccc1CC2	none
O=C(N/N=C/c1ccsc1)c1ccccn1	FLuc modulator 15µM, ELG1 genotox inconclusive, NPC1 prom act 2.8µM, Luc counter inconclusive, Rab9 promoter act 4.5µM (no result: SMN2 splice enh)
